Source: article PMC5540273 (PLoS ONE, 2017)

Legend:
Conditions in all cases: concentration: 1 μM, replicates: in singlicate; n = 1
[1] = tested on: JAK1(JH2domain-pseudokinase)
[2] = tested on: JAK2(JH1domain-catalytic)
[3] = tested on: JAK3(JH1domain-catalytic)
[4] = tested on: T1, JNK1
T1 construct: gene MAPK8

[5] = tested on: T2, JNK2
T2 construct: gene MAPK9

[6] = tested on: T3, JNK3
T3 construct: gene MAPK10

[7] = tested on: KIT-autoinhibited
[8] = tested on: KIT
[9] = tested on: LATS1
[10] = tested on: LATS2
[11] = tested on: LCK
[12] = tested on: LIMK1
[13] = tested on: LIMK2
[14] = tested on: T4, LKB1
T4 construct: gene STK11

[15] = tested on: T5, LOK
T5 construct: gene STK10

[16] = tested on: LRRK2
[17] = tested on: LTK
[18] = tested on: LYN
[19] = tested on: T6, LZK
T6 construct: gene MAP3K13

[20] = tested on: MAK
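Note: KINOMEscan kinase panel screen.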

| Structure (SMILES) | %Inh [1] | %Inh [2] | %Inh [3] | %Inh [4] | %Inh [5] | %Inh [6] | %Inh [7] | %Inh [8] | %Inh [9] | %Inh [10] | %Inh [11] | %Inh [12] | %Inh [13] | %Inh [14] | %Inh [15] | %Inh [16] | %Inh [17] | %Inh [18] | %Inh [19] | %Inh [20] |
| --- | --- | --- | --- | --- | --- | --- | --- | --- | --- | --- | --- | --- | --- | --- | --- | --- | --- | --- | --- | --- |
| Cc1ccc(NC(=O)c2ccnc(N3CCCCC3)c2)cc1-c1ccc(C(=O)NCC2CC2)cc1 [GW775610] | 0% | 90% | 95.2% | 42% | 43% | 28% | 8% | 87% | 0% | 0% | 29% | 0% | 0% | 34% | 79% | 0% | 15% | 0% | 0% | 13% |
| Fc1cc(Cl)ccc1Nc1ccnc2cc(-c3ccc(CN4CCSCC4)o3)ccc12 [GW560106] | 0% | 0% | 0% | 13% | 34% | 1% | 11% | 100% | 73% | 0% | 98.4% | 0% | 0% | 11% | 73% | 22% | 61% | 74% | 32% | 32% |
| COc1cc(Nc2ccnc3cc(-c4ccncc4)ccc23)cc(OC)c1OC.Cl [GW494610] | 0% | 12% | 0% | 49% | 54% | 37% | 0% | 76% | 0% | 0% | 98.6% | 0% | 0% | 0% | 96.9% | 27% | 24% | 67% | 31% | 20% |
| CC(C)(C)c1ccc(C(=O)Nc2cn3cc(-n4ccnc4)ccc3n2)cc1 | 2% | 26% | 0% | 5% | 0% | 0% | 20% | 98.4% | 0% | 0% | 0% | 0% | 10% | 0% | 0% | 12% | 0% | 10% | 0% | 18% |
| CN(c1ccc(NC(=O)N2CCN(CCCN3CCOCC3)CC2)cc1)c1ccnc(Nc2ccc(CS(C)(=O)=O)cc2)n1.Cl [GW830899] | 44% | 65% | 14% | 46% | 0% | 0% | 0% | 98.8% | 0% | 0% | 16% | 2% | 6% | 0% | 72% | 0% | 0% | 0% | 0% | 0% |
| Cc1cc(-c2ccnc(Nc3cccc(C#N)c3)n2)cc(C)c1O [GSK1440913] | 78% | 92.6% | 74% | 98.9% | 77% | 99% | 0% | 49% | 0% | 0% | 18% | 14% | 42% | 86% | 17% | 0% | 0% | 20% | 0% | 36% |
| Cc1ccc(Nc2ccnc(Nc3ccc(C)c(F)c3)n2)cc1O.Cl [GW582868] | 62% | 48% | 0% | 31% | 16% | 12% | 3% | 93.8% | 0% | 0% | 59% | 0% | 0% | 0% | 5% | 57% | 0% | 22% | 24% | 17% |
| CC(C)c1nc(-c2cccc(NS(=O)(=O)c3c(F)cccc3F)c2)c(-c2ccnc(Nc3ccc(N4CCOCC4)nc3)n2)s1.Cl [GSK1723980] | 44% | 36% | 92.3% | 23% | 31% | 7% | 0% | 99.9% | 4% | 0% | 99.7% | 100% | 100% | 4% | 99.1% | 18% | 0% | 97.8% | 52% | 70% |
| CCNc1nccc(-c2c(-c3ccc(F)cc3)ncn2C2CCN(C)CC2)n1 | 80% | 0% | 0% | 75% | 96.4% | 96.3% | 0% | 0% | 0% | 0% | 11% | 0% | 7% | 0% | 0% | 0% | 0% | 0% | 0% | 0% |
